Screening data (PubChem)
Most compounds without a hit are left out; they make up all but 4.3% or so of the library.
MITF TRPM1 inh – inhibitors of MITF-dependent TRPM1 promoter reporter, primary screen, cell-based, SK-MEL-5, single point, luciferase | inhibition, % at 12.5 µM | actives 0.83% (n = 330,000) | SK-MEL-5 TRPM1 promoter luciferase, 24 h;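 active means mean inhibition across replicates of 60% or more, whatever share of single replicates reaches that level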
KKLEB tox – cytotoxicity in KKLEB CF airway cells, primary screen, cytotoxicity control for CF NF-kB inhibitor project, cell-based, uHTS, fluorescence assay plates | KKLEB CF airway cells viability, ATPlite luminescence, overnight; hits give low values; cells stimulated with P. aeruginosa culture filtrate | activity change (cytotoxicity), % at 5 µM | actives 0.36% (n = 360,000);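 active means corrected activity change at or below -50% at 5 µM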
CHOP inhibitor – inhibitors of CHOP promoter induction, primary screen, cell-based, unfolded protein response, luciferase reporter; CHO-K1 CHOP-promoter luciferase, tunicamycin-induced, 15-18 h; inhibition, % at 10 µM; actives 3.8% (n = 220,000);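 active means compounds that reduced the stress-induced luciferase reporter signal by more than about 70% of percent inhibition, limit read from the data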;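 further: 0% = tunicamycin plus vehicle and 100% = wells without tunicamycin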
HIF-2a inh – HIF-2a reporter inhibitors, primary screen, luminescence, 786-0 RCC cells; AID 624352, 2012; actives 0.72% (n = 360,000); inhibition, % at 18.8 µM; 786-0 RCC cells HIF-2a reporter, luciferase luminescence, overnight;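 active means inhibition of the luminescence signal of 40% or more relative to plate controls, in a single-dose primary screen at 18.75 µM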
Peg3 prom inh – Peg3 promoter-driven luciferase inhibitors, primary screen, cell-based, HeLa, luciferase luminescence; HeLa PEG-Prom luciferase reporter, overnight; inhibition, % at 20 µM; actives 1.7% (n = 360,000); AID 588405, 2011;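 active means inhibition of at least 50% at 20 µM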
CF NFkB block – inhibitors of PAF-induced NF-kB signaling, primary screen, cell-based, GFP fluorescence, uHTS; KKLEB NF-kB-GFP reporter, GFP fluorescence overnight; AID 588850, 2011; actives 0.86% (n = 360,000); inhibition, % at 5 µM;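 active means at least 50% inhibition at 5 µM, scaled per plate between neutral and stimulator controls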;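 further: PAF is a Pseudomonas aeruginosa culture filtrate used as stimulus; plate controls were PAF-stimulated DMSO wells for no effect and unstimulated DMSO wells for full effect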
CF NFkB conf – inhibitors of PAF-induced NF-kB signaling, retest, confirmation, cell-based, GFP fluorescence, single concentration. shares compounds with CF NFkB block. KKLEB CF airway cells, overnight. inhibition, % at 5 µM. actives 64% (n = 1,300); in the data active means inhibition above about 40%;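 further: stimulus PAF is a Pseudomonas aeruginosa filtrate and not platelet activating factor; plate controls were DMSO wells with stimulus for no effect and unstimulated DMSO wells for full effect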
Numbers without * were called inactive; nt = no result shown.

SMILES | MITF TRPM1 inh | KKLEB tox | CHOP inhibitor | HIF-2a inh | Peg3 prom inh | CF NFkB block | CF NFkB conf
CCC(Oc1ccccc1)C(=O)Nc1ncc([N+](=O)[O-])s1 (stereo not given) | 12 | -3 | 13 | -77 | -1 | 50* | 46*
CCCNC(=O)C1(C)CCCN(Cc2cccc(C#N)c2)C1 (stereo not given) | nt | -4 | nt | 12 | -4 | 29 | nt
C[C@H](CO)N1C[C@H](C)[C@@H](CN(C)C(=O)NC2CCCCC2)Oc2c(NC(=O)Nc3ccc(C(F)(F)F)cc3)cccc2C1=O | 15 | 3 | nt | 11 | 29 | -20 | nt
Cc1ccc(C(=O)NCCc2nnc3ccc(NCCCN4CCOCC4)nn23)cc1 | -1 | -4 | nt | 5 | 7 | 10 | nt
O=c1cc(C(F)(F)F)[nH]c2c(C(F)(F)F)cccc12 | 5 | -2 | -5 | -3 | 24 | 57* | 1
CCn1c(=O)cc(C(=O)OC)sc1=Nc1ccc(F)c(F)c1 | -18 | -21 | 96* | 11 | 65* | 50* | 24
Cc1c(C(=O)Nc2ccccc2C(=O)N2CCOCC2)cccc1[N+](=O)[O-] | -15 | 10 | -23 | 18 | 4 | 2 | nt
COc1ccc(C(N)c2csc(Nc3ccc(S(C)(=O)=O)cc3)n2)cc1 (stereo not given) | nt | 0 | nt | 11 | 7 | -27 | nt
CN(Cc1ccc(F)cc1)S(=O)(=O)c1nnc(NC(=O)c2ccccc2Br)s1 | -14 | -9 | nt | 12 | 29 | 31 | nt
CN(C)C(=O)c1cccc(-c2cnc3c(NC=O)cc(-c4ccccc4F)cn23)c1 | nt | 4 | nt | -63 | 24 | -30 | nt
CCCC(C(=O)Nc1cccc(S(=O)(=O)N2CCCC2)c1)c1ccccc1 (stereo not given) | -5 | -8 | nt | 10 | 15 | 18 | nt
c1ccc2c(c1)-c1cccc3cncc-2c13 | -17 | -14 | nt | -5 | -59 | -113 | nt
Cc1ccc(-c2cc(C(=O)N/N=C/c3c(C)nn(-c4ccccc4)c3C)[nH]n2)cc1 | 7 | -32 | 36 | 3 | -4 | 50* | 84*
O=c1c2cc(F)ccc2sn1-c1ccccc1Cl | nt | -10 | nt | -1 | 24 | 51* | 31
COc1ccc(-n2nc(C(=O)NCC(=O)NCc3ccccc3OC)c3ccccc3c2=O)c(OC)c1 | -1 | 0 | -9 | 25 | 13 | 6 | nt
CCN(CC)CCNC(=O)c1ccc(Cl)c(S(=O)(=O)N2CCCCCC2)c1 | 3 | 4 | 45 | 9 | 1 | -20 | nt
C[C@@H]1CN([C@H](C)CO)C(=O)c2cc(NC(=O)Nc3ccc(C(F)(F)F)cc3)ccc2O[C@H]1CN(C)S(=O)(=O)c1cccs1 | 0 | 1 | nt | 33 | 28 | 57* | 81*
C[C@@]12CCC=C[C@H]1[C@H](c1ccc3ccccc3c1Br)N(Cc1ccccc1)C2=O | 19 | -21 | 52 | 26 | 45 | 57* | 40*
Nc1ccc(-n2c(N)c(C(=O)NCc3ccc4c(c3)OCO4)c3nc4ccccc4nc32)cc1 | -17 | 6 | nt | 23 | 16 | 10 | nt
CCCCN(C)C(=O)c1ccc(Nc2nc(C(N)Cc3ccc(C(F)(F)F)cc3)cs2)nc1 (stereo not given) | nt | -44 | nt | 1 | 96* | 51* | 20
O=C(N/N=C/c1ccccn1)c1cccc([N+](=O)[O-])c1 | 8 | -1 | 13 | 1 | 9 | -2 | nt
COc1cccc(NC(=S)N(CCCN2CCCC2)Cc2cccn2Cc2ccc(Cl)cc2)c1 | -31 | -3 | -22 | -21 | 0 | 16 | nt
